# Source: PubChem BioAssay (NCI)
# Compounds without any hit were thinned out: in the full panel of roughly 83,000, 20% have a hit.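 Treatment: one concentration, 48 hours, 96-well format. Scoring: percent growth, with anything below 10 considered active.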 The source made the active and inactive calls.
# Test system: HL-60(TB) leukemia
# Assay: NCI-60 one-dose screen, 48 h (100 = growth as untreated, 0 = no growth, -100 = all killed)
# Details: 10 µM unless noted
row,SMILES,growth
1,Cc1cc(-c2ccc3nc(N)sc3c2)nc2ccc3[nH]ncc3c12,25.8% (inactive)
2,COc1ccc([C@@H]2[C@@H](O)C(=O)N2c2cc(OC)c(OC)c(OC)c2)cc1F,-15.8% (active)
3,CS(=O)(=O)c1ccc2c(c1)c1c(n2S(=O)(=O)c2ccc(Cl)cc2)CCCC1,4.55% (active)
4,CN(C)c1ccc(/C=c2\sc3nc4ccccc4n3c2=O)cc1,94.7% (inactive)
5,Cc1[nH]c(C(=O)Nc2ccccc2OCc2cccc(C(=O)NC3CCCNC3)c2)c(Cl)c1Cl (centres undefined),-53.9% (active)
6,COc1ccc2c(c1)c(-c1nnc(N)nc1-c1cn(C)c3ccccc13)cn2C,72.6% (inactive)
7,O=C(NCc1ncc[nH]1)c1ccc(-c2nc3ccc4[nH]ncc4c3c3c2CCCC3)cc1,-24.7% (active)
8,C/C(=C(/C)C1CC1CCNC1CCC(NC(=O)OC(C)(C)C)CC1)c1ccccc1 (centres undefined),56.6% (inactive)
9,CCN1C(=S)N(CC)C2C1NN=C1SC(c3ccccc3)=CC(=O)N12 (centres undefined),86.9% (inactive)
10,Cn1cc2c(c1)-c1c(sc3nc(-c4ccc(NC(=O)Nc5cc(C(C)(C)C)on5)cc4)cn13)CC2,12.4% (inactive)
11,CC1(COc2ccc3ncc(C#Cc4cncc(C(=O)Nc5cccc(C(F)(F)F)c5)c4)n3n2)COC1,39.9% (inactive)
12,O=C(c1ccc(O)cc1)[C@@H]1CN[C@@]2(C(=O)Nc3ccccc32)[C@H]1c1ccc(F)cc1,95.4% (inactive)
13,N#Cc1c(-c2cccs2)cc(-c2cnccn2)nc1SCC(=O)N/N=C/c1ccc(Cl)cc1,110% (inactive)
14,Cc1cn(-c2cc(NC(=O)c3cncc(C#Cc4cnc5ccc(O[C@@H]6CCOC6)nn45)c3)cc(C(F)(F)F)c2)cn1,-32.6% (active)
15,Clc1nc2ccccc2nc1-c1nnc(C2CCCCC2)o1,66.6% (inactive)
16,COc1cc(C(=O)c2cc(C(C)=O)c3c4ccccc4ccn23)cc(OC)c1OC,32.9% (inactive)
17,COC1CCN(Cc2ccc3c(NNC(=O)c4cnccn4)nc4cc(F)ccc4n23)C1 (centres undefined),-19.4% (active)
18,N/C(=N\C(N)=N\c1nc2ccccc2s1)c1ccc2ccccc2c1,99.8% (inactive)
19,CS(=O)(=O)c1ccc(/C(=N/N=C(N)N)c2ccc(F)cc2)cc1,97.8% (inactive)
20,CC(=O)OC[C@]12CC[C@@H](C(=O)/C=C/c3cccnc3)[C@@H]1[C@H]1CC[C@@H]3[C@@]4(C)CC[C@H](OC(C)=O)C(C)(C)[C@@H]4CC[C@@]3(C)[C@]1(C)CC2,-15.1% (active)

row,SMILES,growth
1,O=C(/C=C/c1ccc(F)cc1)c1ccc(O)cc1,81.9% (inactive)
2,COc1ccc(C(=O)c2cc(C(=O)/C=C/c3c(Cl)cccc3Cl)c3cc(C)ccn23)cc1,101% (inactive)
3,COC(=O)c1ccc(NC2=C/C(=N/S(=O)(=O)c3ccc(C(=O)O)cc3)c3ccccc3C2=O)cc1,-15.9% (active)
4,O=C1c2c(c3c4cccnc4[nH]c3c3ccc4ccccc4c23)C(=O)N1CCN1CCCCC1,35.4% (inactive)
5,CCOC(=O)Nc1ccc2c(ccn2C(=O)c2cccc(F)c2)c1,12.3% (inactive)
6,CN1CCN(Cc2ccc(NC(=O)c3cncc(C#Cc4cnc5ccc(OC6CCOCC6)nn45)c3)cc2C(F)(F)F)CC1,-43.8% (active)
7,COc1cc2cc(Oc3ccc(NC(=O)c4cccc(C(F)(F)F)c4)cc3)c(C)nc2cc1OCCN(C)C,97.2% (inactive)
8,Cc1ccc(-c2cc3nc(C(Cl)Cl)nc(-c4ccc(S(=O)(=O)N(C)C)cc4)n3n2)cc1,74.9% (inactive)
9,C#C[C@]1(O)CC[C@H]2[C@@H]3CC=C4c5sc(Nc6nc(C)cc(OC)n6)nc5CC[C@]4(C)[C@H]3CC[C@@]21C,12.1% (inactive)
10,CCCC(=O)NC(c1cccnc1)c1cc(C(C)(C)C)c2cccnc2c1O (centres undefined),-13.7% (active)
11,COc1ccc([C@@H]2c3[nH]c4ccccc4c3CC3C(=O)N(C4CCN(Cc5c(F)cccc5F)CC4)CC(=O)N32)c(OC)c1 (some centres undefined),39.6% [5.26 µM] (inactive)
12,N[C@@H](Cc1cn(-c2ccnc3ccccc23)nn1)C(=O)O,110% (inactive)
13,COc1cc(Cn2cc3c(c2)-c2onc(CN4CCCC4)c2CC3)cc(OC)c1OC,99% (inactive)
14,O=C(COc1ccc(/C=C2\C(=O)Nc3ccc(F)cc32)cc1)Nc1ccccc1,95.9% (inactive)
15,NCCN1CCN(c2nc(-c3ccccc3)nc3nc(-c4ccccc4)oc23)CC1,-5.94% (active)
16,CCC(C)[C@H]1OC(=O)[C@H](C(C)C)N(C)C(=O)[C@@H](C(C)C)OC(=O)[C@H](C(C)C)N(C)C(=O)[C@@H](C(C)CC)OC(=O)[C@H](C(C)C)N(C)C1=O (some centres undefined),-47.7% (active)
17,C[C@]12CC[C@H]3[C@@H](CC=C4C[C@@H](O)CC[C@@]43C)[C@@H]1CC[C@@H]2[C@](C)(O)CCc1cccnc1,47.6% (inactive)
18,O=S(=O)(Nc1ccc(I)cc1Cl)c1ccc(-c2cnc(C3CC3)o2)cc1,9.69% (active)
19,Cc1cc(Cl)cc(NS(=O)(=O)c2ccc(-c3cnc(C4CC4)o3)cc2)c1,-4.23% (active)
